PubChem BioAssay AID602241 (Southern Research Specialized Biocontainment Screening …, 2012)
Potency and affinity values are given separately. The source made the active and inactive calls. A call without a number means that no potency is given here. The rule behind the calls is not given here.

Assay: VEEV TC 83 cytopathic effect inhibition, infected cells, confirmatory screen (AID 602241)

Structure (SMILES)	outcome
O=c1c2cc([N+](=O)[O-])ccc2nc(CN2CCN(c3ccccc3)CC2)n1-c1ccccc1F	inactive
O=C(Oc1ccc2ccccc2c1Br)N1CCCCCC1	inactive
